PubChem BioAssay (EPA / NIEHS)
Several values for one entry are separate records, joined by “and”; a condition that tells them apart may be missing. Equal values may be shown once. Inconclusive results are not listed. Some compounds were tested as several samples or in several runs, with calls that do not always agree. Activity calls are given as the source filed them. How the source made its calls: active means hit-call score of the fitted dose curve at least 0.9, where 1 is the maximum; inconclusive means response in the unintended direction; inactive means score below 0.9.

Each compound was assayed against Cellular tumor antigen p53 (Homo sapiens) (UniProt P04637) (assay: TOX21_p53_BLA_p4_ratio: Tox21 HCT-116 p53 Agonism Beta-lactamase Assay, Ratio, Phase 4 (AID 2283601)).
Chain of Cellular tumor antigen p53 (Homo sapiens) (P04637 whole entry, looked up, the tested form may be a part): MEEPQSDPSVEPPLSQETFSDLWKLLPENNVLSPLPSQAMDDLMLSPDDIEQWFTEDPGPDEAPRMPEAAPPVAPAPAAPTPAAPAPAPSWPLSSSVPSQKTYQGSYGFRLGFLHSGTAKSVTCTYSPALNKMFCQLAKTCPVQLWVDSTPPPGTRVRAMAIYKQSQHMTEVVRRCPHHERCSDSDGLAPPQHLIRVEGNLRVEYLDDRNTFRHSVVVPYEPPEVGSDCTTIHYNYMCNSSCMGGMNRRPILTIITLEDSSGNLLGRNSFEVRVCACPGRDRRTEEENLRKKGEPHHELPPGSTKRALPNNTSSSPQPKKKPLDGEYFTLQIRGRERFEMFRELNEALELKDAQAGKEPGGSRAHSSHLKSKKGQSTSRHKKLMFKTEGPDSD
Text: TOX21_p53_BLA_p4 is a cell-based, single-readout assay that uses HCT116, a human intestinal cell line, […] in a 1536-well plate.TOX21_p53_BLA_p4_ratio is an assay readout measuring reporter gene via receptor activity and designed using inducible reporter (beta lactamase induction) detected with GAL4 b-lactamase reporter gene. The signal is derived from the ratio of cleaved (ch2) to uncleaved (ch1)reporter gene substrate used as the measure of target activity.Data from the assay component TOX21_p53_BLA_p4_ratio was analyzed into 1 assay endpoint. This assay endpoint, TOX21_p53_BLA_p4_ratio, was analyzed in the positive analysis fitting direction relative to DMSO as the negative control and baseline of activity. Using a type of inducible reporter, gain-of-signal activity can be used to understand changes in the reporter gene as they relate to the gene TP53. Furthermore, this assay endpoint can be referred to as a primary readout, because this assay has produced multiple assay endpoints where this ratio serves a reporter gene function to understand target activity. To generalize the intended target to other relatable targets, this assay endpoint is annotated to the DNA binding intended target family, where the subfamily is tumor suppressor.
Thawing Method: Place 14 mL of pre-warmed thaw medium into a 15 mL of conical tub. Remove the vial of cells to be thawed from liquid nitrogen and thaw rapidly by placing at 37C in a water bath with gentle agitation for 1-2 minutes. Decontaminate the vial by wiping with 70% ethanol before opening in a biological safety cabinet. Transfer the vial contents drop-wise into 14 mL of thaw medium in a sterile 15-mL conical tub. Centrifuge cells at 900 rpm for 4 minutes and resuspend in thaw medium. Transfer contents to the T75 tissue culture flask containing Thaw Medium and place flask in a humidified 37C/5% CO2 incubator. Switch to growth medium at first passage.Propagation Method: Aspirate medium, rinse once in DPBS, add 0.25% Trypsin/EDTA and swirl to coat the cell evenly. Add an equal volume of Growth Medium to inactivate Trypsin after 2-3 minutes incubation at 37C. Centrifuge cells at 900 rpm for 4 minutes and resuspend in growth medium. Cell should be passage or fed at least twice a week.Assay Protocol: Harvest cells from culture in growth medium and resuspend in assay medium. 2.2 Dispense 4000 cells/5 uL/well into 1536-well black/clear bottom plates using a Multidrop dispenser. After the cells were incubated at 37C for 5 hours, 23 nL of compounds dissolved in DMSO were transferred to the assay plate by a PinTool resulting in a 217-fold dilution. Incubate the plates for 16 hours at 37C, 5% CO2. Add 1 uL of 6X LiveBLAzer FRET B/G (CCF4-AM) Substrate Mixture to each well using a BioRAPTR dispenser and incubate the plates at room temperature for 2 hours. Measure fluorescence intensity at 460 and 530 nm emission and 405 nm excitation by an Envision detector. Data is expressed as the ratio of 460nm/530nm emissions. Add 4 uL of Cell-titer Glo to each well using BioRAPTR and incubate the plates at room temperature for 2 hours. Measure fluorescence intensity by a VewLux plate reader.
In the case of `CCCC(=O)OCc1ccccc1`, the outcome is reported as “inactive”. With `CC1=NC(C)OC1C` (stereo not given) the outcome was “inactive”. With `CNC(=S)N(C)C` the outcome was “inactive”. `COCCOCCOCCOCCOC` was tested, and the outcome was “inactive”. `O=C(c1ccccc1)c1ccc(O)c(O)c1O` was tested, and the outcome was “inactive”. For `Cc1ccc(C(C)c2ccc(C)c(C)c2)cc1C`, the outcome was “inactive”. `O=C(O)CCCCCCCCCC(=O)O` was tested, and the outcome was “inactive”. `Nc1cccc(C(F)(F)F)c1` was tested, and the outcome was “inactive”. `CCCCC/C=C\C/C=C\CCCCCCCC(=O)OC` was tested, and the outcome was “inactive”. For `O=c1[nH]c(=O)c2[nH]c(=O)[nH]c2[nH]1`, the outcome was “inactive”. With `CC(C)(C)c1ccc(OC(=O)c2ccccc2O)cc1` the outcome was “inactive”. For `O=C(O)CC(C(=O)O)C(CC(=O)O)C(=O)O` (stereo not given), the outcome was “inactive”. With `CC(C)c1ccc2c(C(C)C)cc(C(C)C)c(S(=O)(=O)O)c2c1` the outcome was “inactive”. `CCCCCCCCCCCSCC(=O)O` was tested, and the AC50 was 86.7 µM (active). With `N=c1ccn2c(n1)O[C@H]1[C@H](O)[C@@H](CO)O[C@H]12` the AC50 was 1.27 µM (active) and 1.19 µM (active). `CN1C(=O)N(C)C(O)C1O` (stereo not given) was tested, and the outcome was “inactive”. In the case of `CCCCC(CC)CCC(CC(C)C)OS(=O)(=O)O` (stereo not given), the outcome is reported as “inactive”. With `O=C(Nc1ccccc1)c1ccccc1O` the outcome was “inactive”. For `FC(F)(F)C(=NOCC1OCCO1)c1ccc(Cl)cc1`, the outcome was “inactive”. With `O=C(O)c1cc2ccccc2nc1C(=O)O` the outcome was “inactive”. In the case of `CCCCCCCCCCC=CC#N`, the outcome is reported as “inactive”. In the case of `C[C@]12C=CC(=O)C=C1CC[C@@H]1[C@@H]2[C@@H](O)C[C@@]2(C)[C@H]1CC[C@]2(O)C(=O)CO`, the outcome is reported as “inactive”. For `C=CCOCC(O)CCl` (stereo not given), the outcome was “inactive”. `O=C1C=CC(=O)O1` was tested, and the outcome was “inactive”. `CCOC(=O)CC` was tested, and the outcome was “inactive”. For `CC(C)=CCCC(C)C=O` (stereo not given), the outcome was “inactive”. For `CC(=O)NS(=O)(=O)c1ccc(N)cc1`, the outcome was “inactive”. For `O=C(O)c1ccccc1Nc1cccc(C(F)(F)F)c1`, the outcome was “inactive” and the AC50 was 39.5 µM (active). In the case of `O=c1cc[nH]c(=S)[nH]1`, the outcome is reported as “inactive”. With `O=c1c2ccccc2nnn1CCl` the outcome was “inactive”. In the case of `CC1(C)S[C@@H]2[C@H](NC(=O)COc3ccccc3)C(=O)N2[C@H]1C(=O)O`, the outcome is reported as “inactive”. In the case of `CCOC(=O)c1ccccc1C(=C1C=C(Br)C(=O)C(Br)=C1)c1cc(Br)c(O)c(Br)c1`, the AC50 is reported as 8.23 µM (active). For `CCCNC(=O)NS(=O)(=O)c1ccc(Cl)cc1`, the outcome was “inactive”. `CC(C)=CCC/C(C)=C\C#N` was tested, and the outcome was “inactive”. `CC(C)CC(O)Cc1ccccc1` (stereo not given) was tested, and the outcome was “inactive”. In the case of `[Cl][Bi]([Cl])([c]1ccccc1)([c]1ccccc1)[c]1ccccc1`, the AC50 is reported as 14.1 µM (active). For `C=C(C)[C@H]1CC=C(C)CC1`, the outcome was “inactive”. `CC1=Nc2ccc3ccccc3c2C1(C)C` was tested, and the outcome was “inactive”. `CC(=O)Nc1nnc(S(N)(=O)=O)s1` was tested, and the outcome was “inactive”.
